# Screen size: about 360,000 compounds; about 5,000 (1.4%) were called active. Shown is part of a subset that was picked to be rich in actives. A number with no mark means an inactive call.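 The calls were made as follows: active = inhibition of 50% or more, scaled per plate between neutral and stimulator controls; inactive = the rest.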
# Assay: blockers of Ca2+-induced mitochondrial swelling – biochemical, isolated mouse mitochondria, absorbance, primary screen (AID 602449);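 also: 0% = DMSO wells given calcium and 100% = 1 mM EGTA wells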
# Details: 30 min, at 10 µM, stronger effect = higher value
row,Compound,inhibition
1,CN(C)c1nc2n(c(=O)n1)CCO2,-0.8%
2,COc1ccc(C(=O)CSc2n[nH]c(N)n2)cc1,-1%
3,CC(=O)N1c2ccc(S(=O)(=O)N3CCCC(C(=O)Nc4ccc(C)cc4C)C3)cc2CC1C (stereo unspecified),0.4%
4,O=C(NNC(=S)NC1CCCCC1)c1ccccc1Cl,0.2%
5,Cc1cc(C)cc(OCC(=O)O/N=C(\N)Cc2ccc([N+](=O)[O-])cc2)c1,3.2%
6,Clc1ccccc1Nc1nc(NCc2cccs2)nc2ccsc12,3%
7,O=C(Nc1ccccc1)c1ccccc1NC(=O)C(F)(F)F,57.7% (active)
8,COCCNc1nc(Nc2ccccc2Cl)c2sc(-c3ccccc3)cc2n1,2.1%
9,COc1ccc(CCNC(=O)CN2C(=O)COc3ccc(S(=O)(=O)N4CCCC4)cc32)cc1OC,0.6%
10,CC12CN3CCN(CC(C3)/C1=N\NC(=O)c1ccccc1N)C2,2.6%
11,CCOC(=O)N1CCC(Nc2c(NCCCN3CCN(c4ccc(OC)cc4)CC3)c(=O)c2=O)CC1,2.4%
12,CCc1ccccc1NC(=O)CN(C)C(=O)COc1ccc(C)nc1[N+](=O)[O-],14.3%
13,CC(C)(C)c1cc(NC(=O)NN2CCOCC2)nn1-c1c(Cl)cc(Cl)cc1Cl,-1.3%
14,O=C(O)Cc1ccc(NC(=O)Nc2cccc3ccccc23)cc1,0.9%
15,O=C(c1cc(-c2ccc(O)cc2)on1)N1CCOCC1,-1.3%
16,CCCCCCNCCn1cnc2c(N)ncnc21,-0.8%
17,Cc1nnc(SC(C(=O)Nc2cc(Cl)cc(Cl)c2)c2ccccc2)[nH]c1=O (stereo unspecified),86.4% (active)
18,O=C(NCCc1ccccn1)c1ccc(COc2ccccc2)o1,-1.4%
19,Cc1ccc(F)cc1NC(=O)Cc1nn(C)c(=O)c2ccccc12,69.1% (active)
20,NC(=O)C1CCN(C(=O)c2ccc(C(F)(F)F)cc2)CC1,-3.2%
21,CCOC(=O)c1cc(=O)c2ccc(OCc3ccccc3)cc2o1,0.1%
22,O=C(NCCCN1CCN(c2ccc(F)cc2)CC1)Nc1ccc([N+](=O)[O-])cc1,90.9% (active)
23,CCN1CCC(O)(/C=C/c2ccc(C)cc2)C(C(=O)/C=C/c2ccc(C)cc2)C1 (stereo unspecified),58.4% (active)
24,CC(=O)c1c(C)oc2ccc(NS(=O)(=O)c3ccccc3)cc12,-0.4%
25,Cc1c(C)c(C)c(S(=O)(=O)N2CCC3(CC2)OCCO3)c(C)c1C,-0.6%
26,CC(C)C[C@H](NC(=O)C1CC(=O)N(c2ccc3c(c2)OCCO3)C1)C(=O)NC1CCCC1 (stereo partly specified),-0.1%

# From PubChem BioAssay AID602449 (Sanford-Burnham Center for Chemical Genomics, 2012)
